# Reference: PubChem BioAssay (EPA / NIEHS)
# Activity calls are given as the source filed them. The calls were made as follows: active = hit-call score of the fitted dose curve at least 0.9, where 1 is the maximum; inactive = score below 0.9.
# How the values were obtained:
# [1] = APR_HepG2_CellLoss_72hr: Apredica 72-hour HepG2 Assay for Cell Loss (AID 2282915); conditions: high-content imaging
# Procedure, shortened: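 HepG2 cells exposed 72 h to compound at 0.39–200 uM (10 concentrations, duplicate) in 0.5% DMSO. Fixed with 3.7% formaldehyde and Hoechst 33342-stained. Imaged at 20x; nuclear count gives cell number, fitted bidirectionally versus DMSO.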
# [2] = APR_HepG2_MitoMembPot_72hr: Apredica 72-hour HepG2 Assay for Mitochondrial Membrane Potential (AID 2282917); conditions: imaging, actives raise or lower the signal
# Procedure, shortened: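 HepG2 cells dosed 72 hr with compound at 0.39–200 uM in duplicate, 0.5% v/v DMSO final. Mitochondria stained with 250 nM MitoTracker Red CMXRos for 30 min before formaldehyde fixation, imaged by high-content fluorescence; bidirectional fit versus DMSO.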
# [3] = APR_HepG2_MitoticArrest_72hr: Apredica 72-hour HepG2 Assay for Mitotic Arrest (AID 2282918); conditions: high-content imaging, actives raise or lower the signal
# Procedure, shortened: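 HepG2, 72 hr exposure, 0.39–200 uM in duplicate, 0.5% v/v DMSO final. Formaldehyde-fixed, Triton-permeabilized, anti-phospho-histone H3/FITC plus Hoechst. ArrayScan imaging at 20x; curves fit bidirectionally against DMSO baseline.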
# [4] = APR_HepG2_MicrotubuleCSK_72hr: Apredica 72-hour HepG2 Assay for Microtubule CSK Stabilty (AID 2282919); conditions: HepG2 microtubule cytoskeleton, high-content imaging, actives raise or lower the signal
# Procedure, shortened: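 HepG2, 72 hr cmpd exposure, 0.39–200 uM (10 pts, duplicate), 0.5% DMSO. 3.7% formaldehyde fix, 0.5% Triton perm, anti-alpha-tubulin/Cy5 plus Hoechst. HCS fluorescence intensity; bidirectional fit vs DMSO baseline; taxol as positive control.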
# [5] = APR_HepG2_P-H2AX_24hr: Apredica 24-hour HepG2 Assay for H2AX Phosphorylation (AID 2282920); conditions: high-content imaging, actives raise or lower the signal
# Procedure, shortened: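 HCS fluorescence imaging of phospho-H2A.x immunostain (with Hoechst 33342 nuclear counterstain) in HepG2 after 24 hr compound exposure; 10 concentrations, 0.39–200 uM, duplicate wells, 0.5% v/v DMSO. Gain or loss of signal fitted relative to DMSO baseline.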
# [6] = APR_HepG2_StressKinase_72hr: Apredica 72-hour HepG2 Assay for Stress Kinase (AID 2282921); conditions: HepG2 stress kinase (phospho-c-Jun) imaging, actives raise or lower the signal
# Procedure, shortened: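 Stress kinase signal is phospho-c-Jun immunofluorescence (1:500 primary, Cy3 secondary) in fixed, permeabilized human HepG2 cells imaged at 20x. Exposure lasted 72 hr over ten concentrations from 0.39 to 200 uM, 0.5% DMSO, in duplicate. Bidirectional fit versus DMSO.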
# [7] = APR_HepG2_StressKinase_24hr: Apredica 24-hour HepG2 Assay for Stress Kinase (AID 2282922); conditions: HepG2 stress kinase (phospho-c-Jun) imaging, actives raise or lower the signal
# Procedure, shortened: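 Read-out: phospho-c-Jun immunofluorescence (Cy3 secondary) quantified by high-content imaging at 20x, nuclei defined by Hoechst 33342. Human HepG2 liver cells dosed 24 hr, 0.39–200 uM, DMSO 0.5% v/v; gain or loss of signal fitted relative to DMSO.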
# [8] = APR_HepG2_p53Act_72hr: Apredica 72-hour HepG2 Assay for p53 Activation (AID 2282923); conditions: high-content imaging, actives raise or lower the signal;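 also: average cellular p53 protein immunofluorescence intensity in HepG2 cells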
# Procedure, shortened: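 After 72 h with compound (ten points, 0.39 to 200 uM, final DMSO 0.5% v/v), fixed HepG2 cells were labelled with sheep anti-p53 and Hoechst 33342 and imaged; gain or loss versus DMSO scored.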
# [9] = APR_HepG2_MitoMass_72hr: Apredica 72-hour HepG2 Assay for Mitochondrial Mass (AID 2282924); conditions: high-content imaging, actives raise or lower the signal;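 also: MitoTracker Red CMXRos stain intensity per cell imaged as mitochondrial mass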
# Procedure, shortened: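 Read-out: MitoTracker Red fluorescence intensity from automated imaging (20x, six fields per well) in human HepG2 liver cells. Dosing ran 72 hr, 0.39–200 uM, 0.5% DMSO; bidirectional curve fitting versus DMSO baseline.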
# [10] = APR_HepG2_NuclearSize_72hr: Apredica 72-hour HepG2 Assay for Nuclear Size (AID 2282925); conditions: high-content imaging, actives raise or lower the signal
# Procedure, shortened: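 Read-out: nuclear diameter from Hoechst 33342 images (ArrayScan, 20x, six fields/well), via cell-cycle image analysis. HepG2 were dosed 0.39–200 uM for 72 hr in 0.5% DMSO. Bidirectional fit relative to DMSO.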
# [11] = biological target: CCAAT/enhancer-binding protein beta (Homo sapiens) (UniProt P17676); experiment: ATG_C_EBP_CIS: Attagene CIS-FACTORIAL HepG2 Assay for human CCAAT/Enhancer Binding Protein (C/EBP) beta (AID 2282927); conditions: HepG2 Attagene cis-factorial transcription factor reporter; actives raise or lower the signal
# Procedure, shortened: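 HepG2, transient MRTU transfection, 24 h treatment. RT-PCR plus CE fluorescence; DMSO negative control, bidirectional fit.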
# [12] = ATG_CMV_CIS: Attagene CIS-FACTORIAL HepG2 Assay for human CMV (Internal Marker) (AID 2282928); conditions: HepG2 CMV promoter reporter, transcription factor profiling; actives raise or lower the signal;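 also: endpoint acts as a background internal control marker rather than a target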
# Procedure, shortened: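 Fluorescence intensity of RT-PCR-derived reporter fragments, resolved by capillary electrophoresis, gives the signal. HepG2 liver cells bearing transfected cis-element reporters were treated 24 h; activity in either direction was fit relative to DMSO-treated controls.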
# [13] = ATG_DR4_LXR_CIS: Attagene CIS-FACTORIAL HepG2 Assay for human Liver X Receptor (LXR), DR4 submotif (AID 2282929); conditions: HepG2 Attagene DR4 cis-reporter, mRNA transcription; actives raise or lower the signal
# Procedure, shortened: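 Endogenous factor activity at a DR4 cis-element is read as reporter mRNA in transiently transfected HepG2 cells. Exposure lasts 24 h; transcripts are amplified, fluorescently labelled and sized by capillary electrophoresis, with DMSO as baseline.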
# [14] = biological target: Aryl hydrocarbon receptor (Homo sapiens) (UniProt P35869); experiment: ATG_Ahr_CIS: Attagene CIS-FACTORIAL HepG2 Assay for human Aryl Hydrocarbon Receptor (Ahr) (AID 2282930); conditions: HepG2 AhR cis-factorial reporter transcription; actives raise or lower the signal
# Procedure, shortened: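 Endogenous factor activity is tracked through cis-promoter reporter units transfected into HepG2 cells. Transcript levels at 24 h are read by fluorescent RT-PCR and capillary electrophoresis, with activity in either direction scored relative to DMSO.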
# [15] = ATG_AP_1_CIS: Attagene CIS-FACTORIAL HepG2 Assay for human Activator Protein 1 (AP-1) (AID 2282931); conditions: HepG2 Attagene cis-factorial AP-1 reporter mRNA; actives raise or lower the signal
# Procedure, shortened: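 Fluorescence of labelled PCR fragments separated by capillary electrophoresis gives reporter mRNA levels. HepG2 with transfected cis-regulated reporter units, 24 h exposure; DMSO serves as baseline for bidirectional curve fits.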
# [16] = ATG_BRE_CIS: Attagene CIS-FACTORIAL HepG2 Assay for human Bone Morphogenetic Protein (BMP) Response Element (BRE) (AID 2282933); conditions: HepG2 BMP response element reporter, Attagene transcription factor profiling; actives raise or lower the signal
# Procedure, shortened: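 After a 24 h chemical treatment, transiently transfected HepG2 cells were lysed for RNA; reporter transcripts were quantified by fluorescent RT-PCR and capillary electrophoresis, normalised to DMSO.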
# [17] = biological target: Retinoic acid receptor alpha (Homo sapiens) (UniProt P10276); experiment: ATG_DR5_RAR_CIS: Attagene CIS-FACTORIAL HepG2 Assay for human Retinoic Acid Receptor Alpha (RARE), DR5 submotif (AID 2282934); conditions: HepG2 Attagene cis-factorial RARE DR5 reporter, mRNA; actives raise or lower the signal;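 as to AC50: reporter responds to endogenous RAR alpha beta and gamma in HepG2 not RARA alone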
# Procedure, shortened: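 After 24 h of chemical exposure, transiently transfected HepG2 cells were lysed for total RNA; the DR5-regulated reporter transcript was quantified via RT-PCR and capillary electrophoresis, with activity fitted bidirectionally against DMSO.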
# [18] = ATG_CRE_CIS: Attagene CIS-FACTORIAL HepG2 Assay for human cAMP Responsive Element (CRE) binding protein 3 (AID 2282926); conditions: HepG2 CRE cis-reporter, Attagene multiplexed mRNA; actives raise or lower the signal
# Procedure, shortened: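 Readout: fluorescently labelled reporter transcripts resolved by capillary electrophoresis after RT-PCR, taken 24 h post-dosing in transfected HepG2. Endogenous transcription factor activity drives each cis-element reporter; gain or loss of signal fitted relative to DMSO control.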
# [19] = ATG_AP_2_CIS: Attagene CIS-FACTORIAL HepG2 Assay for human Activator Protein 2 (AP-2) (AID 2282932); conditions: HepG2 AP-2 cis-reporter, Attagene transcription factor profiling; actives raise or lower the signal
# Procedure, shortened: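 Liver-derived HepG2 line, cis-reporter system measuring endogenous factors; 24 h dosing; reporter mRNA detected by fluorescent RT-PCR and capillary electrophoresis.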
# Sequence of Retinoic acid receptor alpha (Homo sapiens) (P10276 whole entry, looked up): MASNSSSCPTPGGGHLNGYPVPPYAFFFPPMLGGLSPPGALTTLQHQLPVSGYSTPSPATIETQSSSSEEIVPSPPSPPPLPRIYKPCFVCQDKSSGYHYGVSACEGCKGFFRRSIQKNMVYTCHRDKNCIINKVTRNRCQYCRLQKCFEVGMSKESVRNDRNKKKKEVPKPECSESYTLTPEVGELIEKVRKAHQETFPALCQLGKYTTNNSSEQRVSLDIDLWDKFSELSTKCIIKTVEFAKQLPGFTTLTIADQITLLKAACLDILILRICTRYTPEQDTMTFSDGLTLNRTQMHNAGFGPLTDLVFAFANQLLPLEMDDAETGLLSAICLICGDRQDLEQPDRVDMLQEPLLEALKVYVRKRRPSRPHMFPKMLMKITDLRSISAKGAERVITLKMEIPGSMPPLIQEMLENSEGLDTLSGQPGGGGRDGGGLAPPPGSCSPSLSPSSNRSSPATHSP
# Sequence of Aryl hydrocarbon receptor (Homo sapiens) (P35869 whole entry, looked up): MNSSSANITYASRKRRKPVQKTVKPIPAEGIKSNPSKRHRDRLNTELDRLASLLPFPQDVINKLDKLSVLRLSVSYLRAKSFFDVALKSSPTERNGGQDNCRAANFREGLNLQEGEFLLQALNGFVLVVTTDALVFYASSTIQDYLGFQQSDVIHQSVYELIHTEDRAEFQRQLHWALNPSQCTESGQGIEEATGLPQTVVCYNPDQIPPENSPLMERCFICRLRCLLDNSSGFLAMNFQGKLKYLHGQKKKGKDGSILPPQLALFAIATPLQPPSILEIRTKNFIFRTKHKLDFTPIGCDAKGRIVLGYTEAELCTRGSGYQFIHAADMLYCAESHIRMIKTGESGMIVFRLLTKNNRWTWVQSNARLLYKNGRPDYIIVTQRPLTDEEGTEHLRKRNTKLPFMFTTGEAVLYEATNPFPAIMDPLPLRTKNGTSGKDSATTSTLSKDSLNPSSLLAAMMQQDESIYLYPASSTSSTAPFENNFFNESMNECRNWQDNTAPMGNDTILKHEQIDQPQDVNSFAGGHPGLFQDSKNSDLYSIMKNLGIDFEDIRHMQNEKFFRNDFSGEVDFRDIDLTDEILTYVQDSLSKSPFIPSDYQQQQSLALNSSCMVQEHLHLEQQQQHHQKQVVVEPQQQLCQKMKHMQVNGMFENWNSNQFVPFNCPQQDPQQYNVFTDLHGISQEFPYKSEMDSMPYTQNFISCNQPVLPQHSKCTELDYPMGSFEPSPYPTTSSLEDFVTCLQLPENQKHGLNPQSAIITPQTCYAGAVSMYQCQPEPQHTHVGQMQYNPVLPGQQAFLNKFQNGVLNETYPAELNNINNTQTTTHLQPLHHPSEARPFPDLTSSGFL
# Sequence of CCAAT/enhancer-binding protein beta (Homo sapiens) (P17676 whole entry, looked up): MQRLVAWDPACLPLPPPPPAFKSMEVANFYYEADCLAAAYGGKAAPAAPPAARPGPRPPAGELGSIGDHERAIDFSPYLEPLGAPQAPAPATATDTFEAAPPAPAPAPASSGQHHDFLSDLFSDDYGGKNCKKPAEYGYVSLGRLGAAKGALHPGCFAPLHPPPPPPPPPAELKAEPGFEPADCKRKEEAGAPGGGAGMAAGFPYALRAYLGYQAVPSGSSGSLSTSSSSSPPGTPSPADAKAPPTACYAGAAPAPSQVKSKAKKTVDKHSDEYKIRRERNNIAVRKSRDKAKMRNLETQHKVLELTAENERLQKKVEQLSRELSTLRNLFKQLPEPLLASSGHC
structure (smiles),measurement,setting,value
Nc1ccccc1N,AC50,[1],9.57 µM (active)
same,outcome,[2],inactive
same,AC50,[3],14.2 µM (active)
same,outcome,[4],inactive
same,AC50,[5],45.8 µM (active)
same,AC50,[6],59.9 µM (active)
same,outcome,[7],inactive
same,AC50,[8],18.9 µM (active)
same,AC50,[9],16.2 µM (active)
same,outcome,[10],inactive
same,AC50,[11],54.2 µM (active)
same,AC50,[12],24.2 µM (active)
same,outcome,[13],inactive
same,AC50,[14],1.41 µM (active)
same,AC50,[15],15.7 µM (active)
same,AC50,[16],5.4 µM (active)
same,outcome,[17],inactive
CCCCCCCCCCCCCCCCCC(=O)O,outcome,[1],inactive
same,outcome,[2],inactive
same,AC50,[3],49.9 µM (active)
same,outcome,[4],inactive
same,outcome,[5],inactive
same,outcome,[6],inactive
same,outcome,[7],inactive
same,outcome,[8],inactive
same,outcome,[10],inactive
same,outcome,[18],inactive
same,outcome,[11],inactive
same,outcome,[12],inactive
same,outcome,[13],inactive
same,outcome,[14],inactive
same,outcome,[15],inactive
same,outcome,[16],inactive
same,outcome,[17],inactive
CC1=C(/C=C/C(C)=C/C=C/C(C)=C/CO)C(C)(C)CCC1,AC50,[1],96.6 µM (active)
same,outcome,[2],inactive
same,AC50,[3],92.8 µM (active)
same,outcome,[4],inactive
same,AC50,[5],76.5 µM (active)
same,outcome,[6],inactive
same,AC50,[7],72.1 µM (active)
same,outcome,[8],inactive
same,outcome,[10],inactive
same,outcome,[18],inactive
same,outcome,[11],inactive
same,AC50,[12],193 µM (active)
same,AC50,[13],65.6 µM (active)
same,AC50,[14],104 µM (active)
same,AC50,[15],168 µM (active)
same,outcome,[16],inactive
same,AC50,[17],0.104 µM (active)
Cc1oc(-c2ccccc2)nc1CCOc1cccc2c1ccn2CCC(=O)O,outcome,[1],inactive
same,outcome,[2],inactive
same,outcome,[3],inactive
same,outcome,[4],inactive
same,outcome,[5],inactive
same,outcome,[6],inactive
same,outcome,[7],inactive
same,outcome,[8],inactive
same,outcome,[9],inactive
same,outcome,[10],inactive
same,AC50,[12],19.8 µM (active)
same,AC50,[13],19.8 µM (active)
same,outcome,[14],inactive
same,outcome,[15],inactive
same,outcome,[16],inactive
same,outcome,[17],inactive
CC(C)(C)c1cc(O)c(C(C)(C)C)cc1O,AC50,[1],51.6 µM (active)
same,AC50,[2],104 µM (active)
same,AC50,[3],11.8 µM (active)
same,outcome,[4],inactive
same,AC50,[5],79.4 µM (active)
same,outcome,[6],inactive
same,AC50,[7],93.1 µM (active)
same,AC50,[8],12.5 µM (active)
same,outcome,[9],inactive
same,AC50,[10],26 µM (active)
same,AC50,[12],30.2 µM (active)
same,AC50,[13],29.5 µM (active)
same,outcome,[14],inactive
same,AC50,[15],31 µM (active)
same,outcome,[19],inactive
same,AC50,[16],30.4 µM (active)
same,AC50,[17],57.1 µM (active)
CC=Cc1ccc(O)c(OC)c1,outcome,[1],inactive
same,outcome,[2],inactive
same,outcome,[3],inactive
same,outcome,[4],inactive
same,outcome,[5],inactive
same,outcome,[6],inactive
same,outcome,[7],inactive
same,outcome,[8],inactive
same,outcome,[9],inactive
same,outcome,[10],inactive
same,outcome,[11],inactive
same,outcome,[12],inactive
same,outcome,[13],inactive
same,AC50,[14],73.5 µM (active)
same,outcome,[15],inactive
same,outcome,[19],inactive
same,outcome,[16],inactive
same,outcome,[17],inactive
Cc1cc(NC(=O)C(=O)O)cc(C)c1Oc1ccc(O)c2c1CCC2,outcome,[1],inactive
same,outcome,[2],inactive
same,outcome,[3],inactive
same,outcome,[4],inactive
same,outcome,[5],inactive
same,outcome,[6],inactive
same,outcome,[7],inactive
same,outcome,[8],inactive
same,outcome,[9],inactive
same,outcome,[10],inactive
same,outcome,[12],inactive
same,AC50,[13],156 µM (active)
same,outcome,[14],inactive
same,outcome,[15],inactive
same,outcome,[16],inactive
CCOC(=O)C(C)(C)Oc1ccc(Cl)cc1,outcome,[1],inactive
same,outcome,[2],inactive
same,outcome,[3],inactive
same,outcome,[4],inactive
same,outcome,[5],inactive
same,outcome,[6],inactive
same,outcome,[7],inactive
same,outcome,[8],inactive
same,outcome,[9],inactive
same,outcome,[10],inactive
same,outcome,[11],inactive
same,outcome,[12],inactive
same,outcome,[13],inactive
same,outcome,[14],inactive
same,outcome,[15],inactive
same,outcome,[19],inactive
same,outcome,[16],inactive
